uPA generation – inhibitors of cell surface uPA generation | 330,000 tested, 0.31% active | Potency, µM (titrated, usually from 38.3 µM), inactives show at the highest dose activity change, negative = inhibition, hits mostly inhibitors | AID 540303 | cell surface uPA generation assay, qHTS; active means well fitted inhibition curve with a large enough effect; inconclusive means small, poorly fitted or top-dose-only effect; inactive means no such curve, though single readings can be large or run the other way; tested in mouse RAW 264.7 cells; further: potency means the concentration at half of the fitted maximal effect; on the % scale 0 is the no-effect control and ±100 the full control effect; nearly all actives have a fitted effect of over 55% in size
TSHR antagonist – human thyrotropin receptor antagonism | P16473 | TSHR-expressing cells, TSH-stimulated cAMP HTRF, 2 h; stronger effect = lower value | activity change, negative = inhibition, % at 11.5 µM | 330,000 tested, 0.2% active | AID 504810;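 active means activity change below a set negative limit, meaning inhibition stronger than a set level, cut at about -70% in these data; inconclusive means activity change between two set negative limits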; further: on the % scale 0 is the no-effect control and ±100 the full control effect
Target sequence (P16473 whole entry, looked up): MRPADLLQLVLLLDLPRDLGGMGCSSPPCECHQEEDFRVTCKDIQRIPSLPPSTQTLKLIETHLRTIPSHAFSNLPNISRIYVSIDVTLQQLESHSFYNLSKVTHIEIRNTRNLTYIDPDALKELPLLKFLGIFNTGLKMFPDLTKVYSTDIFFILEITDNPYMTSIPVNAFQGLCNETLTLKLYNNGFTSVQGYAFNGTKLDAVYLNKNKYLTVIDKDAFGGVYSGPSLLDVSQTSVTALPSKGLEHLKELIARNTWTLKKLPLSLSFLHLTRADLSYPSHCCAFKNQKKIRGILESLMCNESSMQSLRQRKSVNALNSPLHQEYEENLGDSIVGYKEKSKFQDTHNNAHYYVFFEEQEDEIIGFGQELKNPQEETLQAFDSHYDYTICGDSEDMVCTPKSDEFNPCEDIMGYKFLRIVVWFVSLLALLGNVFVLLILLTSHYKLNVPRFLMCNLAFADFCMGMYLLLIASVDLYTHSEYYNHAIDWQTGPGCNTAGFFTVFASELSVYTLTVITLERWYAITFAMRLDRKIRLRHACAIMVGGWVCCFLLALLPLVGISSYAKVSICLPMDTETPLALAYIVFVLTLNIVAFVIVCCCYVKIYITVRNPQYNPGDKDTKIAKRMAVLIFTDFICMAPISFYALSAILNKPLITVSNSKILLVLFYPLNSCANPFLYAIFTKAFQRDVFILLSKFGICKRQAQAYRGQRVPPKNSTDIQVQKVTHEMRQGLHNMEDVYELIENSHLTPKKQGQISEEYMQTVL
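Competitive HTRF cAMP read-out (cryptate anti-cAMP antibody, cAMP-d2; 30 min, room temperature) in freshly harvested TSHR cells. Compounds added before TSH at EC80 (4nM final), followed by 2 hours' incubation at 37 deg C.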
PLK1 PBD block – PLK1 (human) polo-box domain binding inhibition. 360,000 tested, 2.8% active. P53350. Plk1 PBD binding of FITC phosphopeptide, fluorescence polarization. Potency, µM, for the others: max response, negative = inhibition, hits mostly inhibitors; further: potency means the concentration at half of the fitted maximal effect; series mostly up to about 57 µM; on the % scale 0 is the no-effect control and ±100 the full control effect; nearly all actives have a fitted effect of over 65% in size
VDR inh – blocks the human vitamin D receptor; VDR-SRC2-3 peptide fluorescence polarization, 2 h; Potency, µM, inactives show max response, negative = inhibition, most hits filed as inhibitors; 400,000 tested, 0.93% active; further: potency means the concentration at half of the fitted maximal effect; on the % scale 0 is the no-effect control and ±100 the full control effect
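Reagent solutions, kept cold and dark, are dispensed first; compounds are then pinned in at 23 nl, plates briefly spun, and incubated 2 h at ambient temperature. Inhibition of VDR–SRC2-3 peptide binding is read by fluorescence polarization.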
TSG101-PTAP inh – blocks PTAP/TSG101 interaction to inhibit HIV-1 budding. Fluorescence polarization, FITC-PTAP peptide / Tsg101 binding. 340,000 tested, under 10 active. Potency, µM (titrated, usually from 115 µM), without a hit: top-dose activity change, negative = inhibition, usual class: inhibitors; active means well fitted inhibition curve with a large enough effect in the main read-out, with a control signal flat, not every such curve was filed as active; inconclusive means small, poorly fitted or top-dose-only effect, or effect the other way, or a change in a side signal; inactive means no such curve, though single readings can be large or run the other way; further: potency means the concentration at half of the fitted maximal effect; % of control where 0% means no effect
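Tsg101 binding domain (10 uM final) was mixed with compound and a FITC-labeled PTAP peptide (50 nM final) in HEPES pH 7.5 buffer with NaCl, Tween 20, EDTA and TCEP; fluorescence polarization was read after 20 min at r.t.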
Active calls of the source: *; ? = inconclusive; . = no result shown. Rows were chosen to be rich in hits. Some 3.1% of all compounds tested hit in one or more screens of this group. Unless noted, the call rests on the fitted dose curve; in most records, active means well fitted curve in the direction sought with a large enough effect; inconclusive means small, poorly fitted or top-dose-only effect, or another doubt; inactive means no such curve, though single readings can be large; an effect the other way counts as inactive or inconclusive.

SMILES	uPA generation	TSHR antagonist	PLK1 PBD block	VDR inh	TSG101-PTAP inh
COc1cccc(CNS(=O)(=O)c2c(C(=O)N3CCCCC3)c(C)n(C)c2C)c1	1.0%	-6.7	-8.0%	-10.4%	0.8%
CCC(Sc1nc2cc3c(cc2c(=O)n1CCCCCC(=O)NCc1ccc2c(c1)OCO2)OCO3)C(=O)NCCCOC (stereo not drawn)	.	.	.	24.8%	.
Cc1ccc2nc(N3CCN(c4cccc(Cl)c4)CC3)c(-n3nc(C)cc3C)nc2c1	.	.	.	2.5%	.
Cc1cc(N=Cc2c(O)ccc3ccccc23)no1	1.9%	14.2	5.32µM*	1.7%	.
Cc1nn(Cc2ccccc2)c2c1C(c1cccc(Cl)c1)C(C#N)=C(N)O2 (stereo not drawn)	-9.5%	-10.4	26.7µM*	?	-5.9%
O=C1Nc2ccccc2C1=Nc1ccc(Br)cc1	?	16.1	-19.7%	22.4µM*	-2.0%
CC1(C(=O)CSc2nc3ccccc3s2)CCC(=O)O1 (stereo not drawn)	0.5%	3.1	21.2µM*	?	-2.2%
O=C(Nc1ccc(F)cc1)[C@H](Cc1ccccc1)N1Cc2ccccc2C1=O	.	.	.	1.3%	.
CN(C)S(=O)(=O)n1cc(/C=C(\NC(=O)c2ccccc2F)C(=O)N2CCOCC2)c2ccccc21	-8.2%	-4.0	18.9µM*	?	-12.5%
O=C(CSc1nnc(CNc2ccc(F)cc2)o1)OC1CCCCC1	2.7%	-22.0	21.2µM*	?	-1.8%
Clc1ccc(-c2nnc(C34CC5CC(CC(C5)C3)C4)o2)cn1	-0.6%	-9.5	18.9µM*	-8.8%	-2.0%
C[C@@H]1CN([C@@H](C)CO)C(=O)CCCn2nncc2CO[C@@H]1CN(C)C(=O)Nc1ccc(C(F)(F)F)cc1	.	.	-5.2%	.	.
COc1ccc(-c2noc(-c3cc(C(C)C)[nH]n3)n2)cc1	.	.	.	6.6%	.
COc1ccc(CNC(=O)C[C@H]2C[C@H](C(=O)N3CCCCC3)[C@@]3(CCc4ccccc4)c4[nH]c5cc(-c6ccco6)ccc5c4CCN3C2=O)cc1OC	-23.2%	-13.8	23.8µM*	89.1µM*	-1.1%
CC(C)c1ccc(/C=N/n2c(COc3ccccc3)n[nH]c2=S)cc1	1.6%	-11.0	23.8µM*	-14.4%	-2.4%
Cc1ccccc1N1C(S)=C(C#N)C(=O)NC12CCCCC2	-3.5%	30.8	-5.0%	31.6µM*	-7.3%
Cc1[nH]c2ccccc2c1C(c1ccncc1)N1CCC(C)CC1 (stereo not drawn)	0.5%	6.5	?	-26.6%	-7.6%
CC1(C)OC[C@@H]2O[C@@]3(C(=O)O)OC(C)(C)O[C@@H]3[C@@H]2O1	.	.	.	-10.8%	.
Cc1ccc(S(=O)(=O)N(Cc2cccc(Cl)c2)C(=O)N2CCN(C)CC2)cc1	2.7%	10.8	-11.7%	-10.6%	4.6%
CCCCCc1c2c(cc(O)c1C(=O)O)OC(=O)c1cc(C(=O)CCCC)c(OC)cc1O2	3.7%	-38.3	21.2µM*	79.4µM*	-9.5%
COc1ccc(CC(=O)N2CCN(C(=O)Cc3ccc(OC)c(OC)c3)CC2)cc1OC	.	.	3.2%	.	.
N#Cc1c(-c2ccc(Cl)cc2)cc(-c2cccs2)nc1SCC(=O)O	-4.3%	-18.5	16.8µM*	?	-8.8%
COC(=O)c1cc2oc3ccccc3c2n1Cc1cc(C)ccc1C	.	.	.	11.7%	.
O=C(NCc1cccc(Br)c1)C1CCCCN1S(=O)(=O)c1ccc(F)cc1 (stereo not drawn)	.	.	.	4.5%	.
Cc1ccc(-n2nc(C(=O)N3CCN(c4cccc(C(F)(F)F)c4)CC3)c3c4ccccc4n(C)c3c2=O)cc1	.	.	.	-11.7%	.
SMILES	uPA generation	TSHR antagonist	PLK1 PBD block	VDR inh	TSG101-PTAP inh
Cc1ccnc(SCc2ccc(C(=O)O)cc2)n1	0.5%	2.1	11.9µM*	-21.8%	-3.4%
CCSc1nc(-c2cccs2)nc2ccccc12	-5.4%	-9.6	23.8µM*	-7.3%	-1.6%
COc1ccccc1-n1cnnc1SCC(=O)c1c[nH]c2ccccc12	7.4%	9.2	26.7µM*	?	-9.3%
C[C@@H](NC(=O)[C@@H]1Cc2ccccc2CN1C(=O)OC(C)(C)C)C(=O)NC1CCCC1	-7.2%	41.2	29.9µM*	?	-9.6%
CCc1ccc(NC(=O)CN(CC(=O)Nc2ccc(CC)cc2)CC(C)O)cc1 (stereo not drawn)	-5.2%	26.3	26.7µM*	-26.0%	-6.5%
CCOC(=O)CN1C2=NCCN2c2ccccc21	5.3%	-6.4	1.5%	13.4%	0.2%
O=C(Nc1cccc2cccnc12)OC(Cl)(Cl)Cl	.	.	.	9.9%	.
COc1ccccc1-c1cc(C(=O)Nc2sc3c(c2C#N)CCCC3)no1	.	.	.	79.4µM*	.
CCOC(=O)c1cc2c(=O)n3ccccc3nc2n(C(C)C)c1=NC(=O)C(C)(C)Oc1ccc(Cl)cc1	.	.	.	-20.0%	.
O=C1CC(c2ccco2)CC2=C1C(c1cccnc1)n1nc(C(F)(F)F)nc1N2 (stereo not drawn)	.	.	.	-12.7%	.
CCCC(=O)Nc1nc2ccc(OC)cc2s1	-15.4%	12.7	5.1%	-5.8%	-6.0%
COc1ccc(NC(=O)CCCn2c(=O)c3cccn3c3cccnc32)cc1Cl	.	.	.	9.1%	.
C=C(C)CC1N(c2cccc(OC)c2)C(=O)C2C(C(=O)O)C3C=CC21O3 (stereo not drawn)	-4.8%	9.3	26.7µM*	-20.0%	-3.2%
CSc1ncc(Cl)c(C(=O)Nc2nnc(SC/C=C/c3ccccc3)s2)n1	.	?	?	-5.7%	-3.9%
S=c1[nH]nc(COc2ccccc2)n1/N=C/c1cccs1	-1.2%	-4.3	-26.5%	-13.6%	-1.2%
CC(=O)Nc1ccc(S(=O)(=O)NCC(C)NS(=O)(=O)c2ccc(NC(C)=O)cc2)cc1 (stereo not drawn)	-0.1%	19.5	2.3%	-2.8%	-6.7%
O=C(O)c1ccccc1-c1ccc(/C=C2\SC(=O)N(c3ccccc3)C2=O)o1	-11.0%	-1.2	-12.5%	-7.1%	-4.7%
CCc1c(C)c(C#N)c2nc3ccccc3n2c1Nc1cccc(C(F)(F)F)c1	.	.	.	-5.9%	.
C=CCOC(=O)C(=O)/C=C/c1ccc2c(c1)Cc1ccccc1-2	-25.2%	-5.2	?	22.4µM*	1.7%
CCOc1nc(NC(=O)NS(=O)(=O)Oc2cccc(F)c2)nc(-c2ccccc2)n1	.	.	.	1.6%	.
COC(=O)C1(C)CCCC2(C)C1CCC13OCC(CC21)C(O)(C(C)C)C3O (stereo not drawn)	.	.	-2.5%	.	.
O=C(Nc1sc2c(c1C(=O)Nc1cccc(Cl)c1)CCCC2)c1cccs1	.	.	.	25.1µM*	.
COc1ccc(/C=C/C(=O)NCCN2CCOCC2)cc1OC	2.4%	22.2	16.8µM*	-25.5%	1.9%
S=C1NC2=C(CCC/C2=C\c2ccccc2)C(c2ccccc2)N1 (stereo not drawn)	-0.7%	-0.3	?	89.1µM*	0.1%
Cc1nnc(SC(C)C(=O)NC2CCCCC2)[nH]c1=O (stereo not drawn)	-0.1%	.	26.7µM*	-14.5%	?
SMILES	uPA generation	TSHR antagonist	PLK1 PBD block	VDR inh	TSG101-PTAP inh
Cc1ccc(-c2nn(-c3ccccc3)cc2/C=C2\SC(=S)N(CC(=O)O)C2=O)cc1	18.6%	-13.7	29.9µM*	?	-5.1%
CC(O)c1cccc(-c2ccc(CN3C[C@]4(CO)O[C@@H](CO)C[C@@H]4S3(=O)=O)cc2)c1 (stereo partly drawn)	-4.9%	18.9	26.7µM*	?	-0.5%
CC(C)NCCCCOc1cccc(Br)c1	-7.3%	-3.5	18.9µM*	?	-0.4%
CCOC(=O)c1cc(-c2ccc(/C=C3/C(=O)N(c4ccc(C(=O)O)cc4)N=C3C)o2)ccc1Cl	-6.1%	-6.0	0.844µM*	?	-1.6%
S=C1NC2=C(CCC/C2=C\c2ccc(Cl)cc2)C(c2ccc(Cl)cc2)N1 (stereo not drawn)	-0.7%	2.8	?	?	0.7%
Cc1ccc(NC(=O)Cc2nn(C)c(=O)c3ccccc23)cc1F	-9.7%	-18.3	2.99µM*	?	0.9%

Screening results: PubChem, National Center for Advancing Translational Sciences (NCATS)
